Several values for one entry are separate records, joined by “and”; a condition that tells them apart may be missing. Identical values can stand only once. Results filed as inconclusive are left out. The source holds several records for some structures; these can differ, active in one and inactive in another. Activity calls are given as the source filed them. Calls come from the whole dose curve; as a rule, active = well fitted cell-killing curve with a large enough effect in the repeat runs; inconclusive = weak or mixed curves, or effect the other way; inactive = flat fitted curve, though single readings scatter. Starred links: 1 amine or outer side, 2 acyl side, 3 side chain; linkers in the order of their positions; H or OH if unused. Positions of bridges follow the written chain, without caps; N, C: chain ends. Non-standard residues stand in square brackets, D forms with d. Residues, ends and D or L forms follow the SMILES beside them. Chains are numbered I, II in the order given. Actinocin(9to1) = Cc1c2oc3c(C)ccc(C(=O)[*:1])c3nc-2c(C(=O)[*:2])c(N)c1=O; NMeV = CN[C@H](C(=O)O)C(C)C; Sar = CNCC(=O)O
Test: Caspase-3/7 induction in HepG2 cells by small molecules, qHTS cell viability counter screen (AID 1346981); note: nearly all actives have a fitted effect of over 30% in size
Conditions: CellTiter-Fluor fluorescence, 17 h; series mostly up to 92.4 µM; activity change, negative = cytotoxicity: at the top concentration
Text: U.S. Tox21 Program National Center for Advancing Translational Sciences [NCATS] NIH Chemical Genomics Center [NCGC] U.S. Environmental Protection Agency [EPA] National Institutes of Environmental Health Sciences [NIEHS] National Toxicology Program [NTP] U.S. Food and Drug Administration [FDA] Tox21 Assay Overview: Apoptosis is a process of programmed cell death and plays a central role in the development of multicellular organisms. It is a highly regulated process and induces cell death by activating caspases, which are the members of cysteine aspartic acid-specific protease (caspase) family. Caspases involved in apoptosis are classified by their mechanism of action as initiator caspases (caspase-2, -8, -9 and -10) and executioner caspases (caspase-3, -6, and -7). Inhibition of apoptosis results in number of cancers, autoimmune diseases, inflammatory diseases and viral infection. To identify small molecule compounds that induce apoptosis, a homogeneous, luminescent Caspase-Glo 3/7 assay was used. Wild type HepG2 cells were used to screen Tox21 libraries for identifying caspase-3/7 activity inducers. Also cytotoxicity of the compounds was tested in parallel by measuring the cell viability using CellTiter-Fluor assay system in the same wells.
Tox21 Assay Protocol Summary: HepG2 cells were dispensed at 2,000 per well in 5uL of culture medium into white solid bottom 1536-well plates (Corning Life Sciences, Corning, NY) using a Multidrop Combi (Thermo Scientific, Waltham, MA) dispenser. The assay plates were incubated at 37 C and 5% CO2 for 5hr, and then 23nL of compounds dissolved in DMSO and positive control were transferred using a Pintool station ([…], San Diego, CA). The assay plates were incubated at 37C and 5% CO2 for 17hr. For cytotoxicity read, after 16hr incubation at 37C, 1uL CellTiter-Fluor reagent (Promega Corporation, Madison, WI) was added to each well of the assay plates using Flying Reagent Dispenser (FRD, Aurora Discovery, San Diego, CA). After 1hr incubation at 37C and 5% CO2, the fluorescence signal was quantified using a ViewLux plate reader (PerkinElmer, Shelton, CT).
% is set by controls: 0 for no effect and ±100 for the full control effect; potency is the fitted concentration of half-maximal effect.

Q: For `Cc1ccc(S(=O)(=O)Oc2ccc(N=Nc3ccc(-c4ccc(N=Nc5c(O)ccc6cc(S(=O)(=O)O)cc(S(=O)(=O)O)c56)c(C)c4)cc3C)cc2)cc1`, which Potency is on record?
A: 19.4 µM (active) and 15.9 µM (active)

Q: With `O=C(O)CP(=O)(O)O` as the molecule, how does the “activity change, negative = cytotoxicity” value read?
A: 4.95% [at 42.5 µM] (inactive)

Q: With `Cc1c2oc3c(C)ccc(C(=O)N[C@@H]4C(=O)N[C@H](C(C)C)C(=O)N5CCC[C@H]5C(=O)N(C)CC(=O)N(C)[C@@H](C(C)C)C(=O)O[C@@H]4C)c3nc-2c(C(=O)N[C@@H]2C(=O)N[C@H](C(C)C)C(=O)N3CCC[C@H]3C(=O)N(C)CC(=O)N(C)[C@@H](C(C)C)C(=O)O[C@@H]2C)c(N)c1=O` (I: T[dV]P[Sar][NMeV] / II: T[dV]P[Sar][NMeV]; ester I:1-I:C, II:1-II:C; linker I:N-II:N via Actinocin(9to1)) as the molecule, how does the Potency read?
A: 29.8 µM (active) and 15 µM (active)

Q: Which “activity change, negative = cytotoxicity” value does the source give for `NCCCCCC(=O)O` here?
A: 0.38% [at 42.5 µM] (inactive)

Q: With `CCOc1ccccc1C(N)=O` as the molecule, how does the Potency read?
A: inactive

Q: Which Potency does the source give for `Cc1cc(C2(c3cc(C)c(O)cc3C)OS(=O)(=O)c3ccccc32)c(C)cc1O` here?
A: 30.6 µM (active) and 19.3 µM (active)

Q: For `CC1COc2c(N3CCN(C)CC3)c(F)cc3c(=O)c(C(=O)O)cn1c23` (stereo not given), which “activity change, negative = cytotoxicity” value is on record?
A: 3.42% [at 42.5 µM] (inactive)

Q: For `CCCCN(CCO)CCCC`, which “activity change, negative = cytotoxicity” value is on record?
A: -15.7% (inactive)

Q: With `c1ccc2c(c1)CCCC2C1=NCCN1` (stereo not given) as the molecule, how does the “activity change, negative = cytotoxicity” value read?
A: -0.27% [at 42.5 µM] (inactive)

Q: With `O=C(OCc1ccccc1)c1ccc(O)cc1` as the molecule, how does the Potency read?
A: inactive

Q: Which Potency does the source give for `[Cl][In]([Cl])[Cl]` here?
A: inactive

Q: Which Potency does the source give for `CCN(CC)C(=S)SSC(=S)N(CC)CC` here?
A: inactive

Q: For `CCOc1ccc2c(c1)C(C)=CC(C)(C)N2`, which Potency is on record?
A: inactive

Q: For `CO[Si](OC)(OC)c1ccccc1`, which “activity change, negative = cytotoxicity” value is on record?
A: -0.237% (inactive)

Q: Which Potency does the source give for `CCCCCCCCCCCCCC[P+](CCCC)(CCCC)CCCC` here?
A: 54.2 µM (active)

Q: Which “activity change, negative = cytotoxicity” value does the source give for `CCOC(=O)C(C)C(C)=O` (stereo not given) here?
A: -0.125% (inactive)

Q: Which Potency does the source give for `O=C(O)c1cn(-c2ccc(F)cc2)c2cc(N3CCNCC3)c(F)cc2c1=O` here?
A: inactive

Q: With `CCC[C@H](N[C@@H](C)C(=O)N1[C@H](C(=O)O)C[C@@H]2CCCC[C@@H]21)C(=O)OCC` as the molecule, how does the Potency read?
A: inactive

Q: With `O=Cc1ccc(Cl)cc1` as the molecule, how does the “activity change, negative = cytotoxicity” value read?
A: 2.66% (inactive)

Q: Which “activity change, negative = cytotoxicity” value does the source give for `O=C(O)Cn1cnnn1` here?
A: 8.94% [at 42.5 µM] (inactive)

Q: With `Cc1c(O)cccc1C(=O)N[C@@H](CSc1ccccc1)[C@H](O)CN1C[C@H]2CCCC[C@H]2C[C@H]1C(=O)NC(C)(C)C` as the molecule, how does the Potency read?
A: 11.9 µM (active) and 13.3 µM (active)

Q: With `c1ccc2cc3c(ccc4ccccc43)cc2c1` as the molecule, how does the “activity change, negative = cytotoxicity” value read?
A: -8.57% (inactive)

Q: Which Potency does the source give for `O` here?
A: inactive

Q: Which activity change, negative = cytotoxicity does the source give for `NC(Cc1ccc(Cl)cc1)C(=O)O` (stereo not given) here?
A: -2.01% [at 0.349 µM] (inactive)

Q: For `Cc1cc(OCCOCC[N+](C)(C)Cc2ccccc2)ccc1C(C)(C)CC(C)(C)C`, which Potency is on record?
A: 54.2 µM (active)

Q: With `CCCOC(=O)c1cc(O)c(O)c(O)c1` as the molecule, how does the Potency read?
A: inactive

Q: With `O=C(O)c1cc(Cl)cc(Cl)c1` as the molecule, how does the “activity change, negative = cytotoxicity” value read?
A: 10.9% (inactive)

Q: With `C=C(C)C(=O)O` as the molecule, how does the Potency read?
A: inactive

Q: With `c1ccc2c(c1)-c1cccc3c1c-2cc1ccccc13` as the molecule, how does the Potency read?
A: inactive

Q: For `CC(COc1ccccc1)N(CCCl)Cc1ccccc1` (stereo not given), which Potency is on record?
A: inactive

Q: Which Potency does the source give for `CC(=O)N[C@@H](CS)C(=O)O` here?
A: inactive

Q: Which Potency does the source give for `CCC(=O)/C=C/C1C(C)=CCCC1(C)C` (stereo not given) here?
A: inactive

Q: With `CC(=O)C1=C(C)[C@@H]2C[C@@]3(C1)[C@H](C)CC[C@H]3C2(C)C` as the molecule, how does the Potency read?
A: inactive

Q: Which Potency does the source give for `Cc1cccc(O)c1C` here?
A: inactive

Q: For `CCCCCCCCCCCCc1ccccc1O`, which Potency is on record?
A: 60.3 µM (active) and 48.6 µM (active)

Q: With `CC(C)(c1ccccc1)c1ccc(Nc2ccc(C(C)(C)c3ccccc3)cc2)cc1` as the molecule, how does the Potency read?
A: inactive

Q: For `CC(C)(C)NC(=O)[C@@H]1CN(Cc2cccnc2)CCN1C[C@@H](O)C[C@@H](Cc1ccccc1)C(=O)N[C@H]1c2ccccc2C[C@H]1O`, which “activity change, negative = cytotoxicity” value is on record?
A: -3.01% [at 42.5 µM] (inactive)

Q: Which “activity change, negative = cytotoxicity” value does the source give for `CC(C)(C)NCC(O)COc1ccccc1OCC1CCCO1` (stereo not given) here?
A: -0.0974% [at 42.5 µM] (inactive)

Q: With `CC1=CC(=O)c2ccccc2C1=O` as the molecule, how does the Potency read?
A: 68.6 µM (active) and inactive

Q: With `O=C(Cl)c1cccc(C(=O)Cl)c1` as the molecule, how does the Potency read?
A: inactive

From PubChem BioAssay (Tox21)
